Test results: PubChem BioAssay (NCI)
Compounds without any hit were thinned out: in the full panel of roughly 79,000, 15% have a hit. Values without a mark were called inactive. Activity calls are given as the source filed them. Rule as the data show it: active = growth inhibition above about 70%; inactive = the rest.

Assays:
[1] = NCI Yeast Anticancer Drug Screen. Data for the rad50 strain (AID 155);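 also: 0% = growth of vehicle-only cultures of the same strain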; conditions: S. cerevisiae rad50 strain growth inhibition, active compounds read high
Procedure, shortened: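 Vehicle-treated cultures provide the reference for the growth inhibition reported for compound-exposed, repair-deficient yeast.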

[2] = NCI Yeast Anticancer Drug Screen. Data for the mec2-1 strain (AID 157); conditions: S. cerevisiae mec2-1 strain, active compounds read high
Procedure, shortened: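 Vehicle-treated cultures served as reference for growth inhibition of compound-exposed mec2-1 yeast.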

[3] = NCI Yeast Anticancer Drug Screen. Data for the sgs1 mgt1 strain (AID 161);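 also: 0% = growth of cultures given vehicle only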; conditions: S. cerevisiae sgs1 mgt1 strain, active compounds read high
Procedure, shortened: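 Genetically altered yeast, compound exposure, growth inhibition relative to vehicle.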

[4] = NCI Yeast Anticancer Drug Screen. Data for the cln2 rad14 strain (AID 165);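 also: 0% = growth equal to vehicle treated cultures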; conditions: S. cerevisiae cln2 rad14 strain, active compounds read high
Procedure, shortened: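 Each compound was tested on cln2 rad14 yeast. Inhibition of growth was calculated against vehicle-exposed controls.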

[5] = NCI Yeast Anticancer Drug Screen. Data for the bub3 strain (AID 167); conditions: S. cerevisiae bub3 mutant strain, active compounds read high
Procedure, shortened: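 Mutant yeast screening strain plus compound; vehicle-treated cultures serve as the 0% inhibition reference.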

[6] = NCI Yeast Anticancer Drug Screen. Data for the mlh1 rad18 strain (AID 175); conditions: S. cerevisiae mlh1 rad18 strain growth inhibition, active compounds read high
Procedure, shortened: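 Vehicle-treated cultures served as the reference for growth inhibition in a yeast strain carrying DNA damage repair alterations exposed to each compound.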

[7] = at 5.0 µM (retest, dose inferred, filed as 0.5)
[8] = at 50.0 µM (retest, dose inferred, filed as 5.0)

SMILES	growth inhibition [1, 7]	growth inhibition [1, 8]	growth inhibition ([1]; at 50.0 µM)	growth inhibition [2, 7]	growth inhibition [2, 8]	growth inhibition ([2]; at 50.0 µM)	growth inhibition [3, 7]	growth inhibition [3, 8]	growth inhibition ([3]; at 50.0 µM)	growth inhibition [4, 7]	growth inhibition [4, 8]	growth inhibition ([4]; at 50.0 µM)	growth inhibition [5, 7]	growth inhibition [5, 8]	growth inhibition ([5]; at 50.0 µM)	growth inhibition [6, 7]	growth inhibition [6, 8]	growth inhibition ([6]; at 50.0 µM)
CCCCN(CCCC)S(=O)(=O)c1ccccc1	3%	27%	44.7%	-4%	3%	32.4%	1%	52%	7.85%	-1%	-9%	-11.4%	3%	14%	65.5%	2%	17%	79% (active)
COc1cc(Cc2n[nH]c(=S)n2-c2ccccc2)c(S(=O)(=O)N2CCOCC2)cc1OC	4%	1%	-10.2%	-2%	-5%	-5.2%	9%	-6%	-0.7%	1%	0%	82.7% (active)	-3%	7%	-32%	-2%	-62%	11.4%
c1ccc2c(O[Si](Oc3cccc4ccccc34)(Oc3cccc4ccccc34)Oc3cccc4ccccc34)cccc2c1	7%	87% (active)	96% (active)	0%	87% (active)	97.7% (active)	3%	89% (active)	97.8% (active)	-5%	71% (active)	89.6% (active)	3%	93% (active)	96.8% (active)	2%	86% (active)	95.8% (active)
COc1ccc(N=Nc2ccc(O)cc2)cc1	7%	40%	96.5% (active)	-5%	62%	96% (active)	2%	16%	97.5% (active)	7%	59%	92% (active)	-22%	88% (active)	96.4% (active)	8%	65%	97% (active)
O=c1[nH]c(Cc2ccccc2)nc2c1sc1nc3ccccc3n12	36%	86% (active)	25.2%	9%	56%	-1.95%	19%	92% (active)	-34.2%	28%	81% (active)	-2.85%	8%	89% (active)	-33.4%	18%	83% (active)	-7.45%
CC(C)SC(=S)Nc1ccc(Cl)cc1	-5%	92% (active)	97.8% (active)	-1%	98% (active)	99% (active)	8%	88% (active)	97% (active)	-18%	64%	96.8% (active)	0%	91% (active)	99% (active)	5%	96% (active)	98.9% (active)
CCOC(=O)C1=C(C)NC(C)=C(C(=O)OCC)C1c1ccnc2ccccc12	10%	94% (active)	63.8%	7%	97% (active)	54.4%	-26%	96% (active)	55%	-8%	93% (active)	63.8%	10%	93% (active)	98% (active)	10%	96% (active)	55.9%
CCN(CC)CCO/N=C1\CC[C@H]2[C@@H]3CCc4cc(OC)ccc4[C@H]3CC[C@]12C	31%	99% (active)	89.1% (active)	27%	98% (active)	92.2% (active)	58%	98% (active)	91.3% (active)	67%	98% (active)	89% (active)	66%	98% (active)	90.7% (active)	34%	99% (active)	89.7% (active)
c1ccc2c(c1)Cc1c-2nc2ccccc2c1N1CCOCC1	87% (active)	98% (active)	97% (active)	17%	99% (active)	91% (active)	6%	98% (active)	82.3% (active)	18%	98% (active)	34.9%	54%	98% (active)	67.5%	25%	98% (active)	89.7% (active)
CC(=O)OCC1OC(n2cnc3c(Cl)nc(Cl)nc32)C(OC(C)=O)C1OC(C)=O (configuration not stated)	0%	0%	73.7% (active)	1%	5%	54.1%	-1%	7%	75.3% (active)	3%	3%	72.6% (active)	1%	-2%	70% (active)	-1%	0%	74.1% (active)
[O-][N+]1=C2CCC/C(=N/O)C2(O)C2CCCCC21N1CCOCC1 (configuration not stated)	26%	20%	-8.05%	29%	19%	-39.8%	24%	21%	-2.1%	23%	26%	25.5%	22%	14%	-7.1%	28%	26%	-3.2%
COc1ccc2c(c1)CC[C@@H]1C2CC[C@]2(C)OC(=O)CCC12 (some centres not stated)	-23%	98% (active)	73.1% (active)	-5%	89% (active)	66.8%	-15%	93% (active)	77.1% (active)	-4%	92% (active)	67.3%	-31%	97% (active)	72.7% (active)	12%	97% (active)	71.7% (active)
COc1ccccc1C(C)c1ccc2ccccc2c1C(=O)O (configuration not stated)	11%	91% (active)	94.6% (active)	2%	93% (active)	94% (active)	1%	90% (active)	95% (active)	7%	93% (active)	96.1% (active)	-6%	87% (active)	93.4% (active)	2%	94% (active)	96% (active)
N/C(=N\OC1(c2ccccc2)OC(=O)C(=O)/C1=C(/O)c1ccccc1)c1ccccc1 (configuration not stated)	10%	97% (active)	98% (active)	8%	89% (active)	98.5% (active)	13%	87% (active)	96.6% (active)	0%	75% (active)	78% (active)	7%	94% (active)	98.2% (active)	4%	92% (active)	98.3% (active)
O=S(=O)(Nc1ccccc1)c1ccccc1C(O)(c1ccccc1)c1ccccc1	6%	71% (active)	93.6% (active)	-15%	94% (active)	73.1% (active)	-179%	48%	92.1% (active)	-2%	82% (active)	85.2% (active)	15%	96% (active)	81.2% (active)	-21%	92% (active)	95.5% (active)
COc1ccc(CSC(=S)Nc2ccc(SC)c(Cl)c2)cc1	50%	90% (active)	96.4% (active)	23%	96% (active)	98.1% (active)	62%	94% (active)	97% (active)	-10%	88% (active)	94.5% (active)	16%	97% (active)	97% (active)	65%	94% (active)	97.9% (active)
COC(=O)c1ccc(NCc2c(O)ccc(O)c2Br)cc1Cl	21%	99% (active)	89.5% (active)	14%	99% (active)	92.2% (active)	21%	99% (active)	89.1% (active)	25%	99% (active)	90.2% (active)	22%	99% (active)	91.8% (active)	25%	98% (active)	91.7% (active)
[N-]=[N+]=Nc1ccnc2ccc(C3CCCCC3)cc12	-8%	99% (active)	56.5%	-8%	100% (active)	30.9%	-8%	99% (active)	94.8% (active)	6%	99% (active)	51.1%	-4%	99% (active)	67.3%	-2%	99% (active)	91.7% (active)
O=C1N=c2ccc(Br)cc2=C1c1sc(=O)n(Cc2nc3ccccc3[nH]2)c1O	3%	-8%	70.5% (active)	-11%	8%	54%	-2%	4%	79.2% (active)	-6%	6%	55.7%	1%	13%	9.4%	0%	38%	88.7% (active)
